Cruzain inh noDet: qHTS Assay for Promiscuous and Specific Inhibitors of Cruzain (without detergent). Cruzipain (Trypanosoma cruzi), P25779. purified cruzain, Z-FR-AMC fluorescence, no detergent. Potency, µM, usual class: inhibitors. 200,000 compounds, 2.3% hits; note: nearly all actives have a fitted effect of over 40% in size
Target sequence (P25779 123-467 limits assumed): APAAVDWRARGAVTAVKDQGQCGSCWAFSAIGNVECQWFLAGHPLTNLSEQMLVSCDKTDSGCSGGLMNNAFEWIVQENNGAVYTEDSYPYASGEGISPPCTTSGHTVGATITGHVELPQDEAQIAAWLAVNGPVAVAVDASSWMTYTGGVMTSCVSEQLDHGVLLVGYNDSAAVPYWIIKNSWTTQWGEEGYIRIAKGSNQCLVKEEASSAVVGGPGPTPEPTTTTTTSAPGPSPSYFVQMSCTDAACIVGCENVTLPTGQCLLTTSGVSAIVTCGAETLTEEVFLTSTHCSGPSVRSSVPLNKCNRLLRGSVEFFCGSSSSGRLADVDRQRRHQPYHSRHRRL
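Detergent-free condition (0.00005% Triton X-100) in acetate buffer pH 5.5 with DTT. 1.5 nM enzyme and compound were pre-mixed 15 min, then 2 uM Z-FR-AMC substrate added; reaction progress from fluorescence change between first and third reads (60 s).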
Cruzain Triton: qHTS Assay for Promiscuous and Specific Inhibitors of Cruzain (with detergent); Cruzipain (Trypanosoma cruzi), P25779; 200,000 compounds, 0.43% hits; purified cruzain, Z-FR-AMC fluorescence, 0.01% Triton; Potency, µM, hits mostly inhibitors; note: nearly all actives have a fitted effect of over 40% in size
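Cruzain (1.5 nM) preincubated 15 min at RT with compound in 100 mM sodium acetate pH 5.5, 5 mM DTT, 0.01% Triton X-100. Reaction started with 2 uM Z-FR-AMC; AMC fluorescence (ex 360/em 450 nm) change over 60 s gave rate.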
NS1 function inh: qHTS Assay for Inhibitors of Influenza NS1 Protein Function; Potency, µM (titrated, usually from 46.1 µM); AID 2326, 2010; 270,000 compounds, 0.4% hits; calls by dose curve; note: actives are rising curves; nearly all actives have a fitted effect of over 50% in size
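OD600 was taken as the measure of yeast growth restored by compound in an NS1-expressing S. cerevisiae strain. Cells had been washed out of glucose medium and diluted 1:100 into galactose -URA medium, pH 6.0.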
Of the large screens only hits and unclear results are named; the others gave an inactive call; ! = not active in a repeat. The sample as a whole holds a higher share of hits than the screen did. Unless noted, calls come from the whole dose curve; as a rule, active = well fitted curve in the direction sought with a large enough effect; inconclusive = small, poorly fitted or top-dose-only effect, or another doubt; inactive = no such curve, though single readings can be large; an effect the other way counts as inactive or inconclusive.

C#CCn1cc(/C=N/Nc2nc3ccccc3[nH]2)c2ccccc21	Cruzain inh noDet 32µM, NS1 function inh inconclusive
CN1CCC(OC(=O)C2c3ccccc3Oc3ccccc32)CC1	none
COC(=O)c1c(NS(=O)(=O)c2ccc3ccccc3c2)sc2c1CCCC2	Cruzain inh noDet inconclusive
CCC(C)Sc1nc2c(cnn2-c2ccccc2)c(=O)[nH]1 (stereo not given)	none
CC(C)NC(=O)[C@@H]1C[C@H]1[C@@H](NC(=O)OCc1ccccc1)c1ccccc1	none (no result: NS1 function inh)
CC(C)CC(NS(=O)(=O)c1ccccc1S(=O)(=O)NC(CC(C)C)C(=O)O)C(=O)O (stereo not given)	none (no result: Cruzain inh noDet, Cruzain Triton)
O=C(Cn1c(=O)n(Cc2cccs2)c(=O)c2cccnc21)Nc1ccccc1F	none (no result: NS1 function inh)
O=c1c2ccccc2[nH]c(=S)n1Cc1cccs1	Cruzain inh noDet 25µM
CCOC(=O)CC(=O)CSc1nc(C)cc(C)c1C#N	none
N#Cc1cc2ccccc2nc1SCC(=O)Nc1ccc(S(=O)(=O)N2CCCC2)cc1	Cruzain inh noDet inconclusive, NS1 function inh inconclusive
Cn1c(-c2ccc(-c3ccccc3)cc2)c[nH]c1=S	Cruzain inh noDet 10µM
COc1ccc2nc(SCC(=O)Nc3ccc(S(=O)(=O)N4CCCC4)cc3)c(C#N)cc2c1	Cruzain inh noDet 12.6µM
CCCCCCN(CCCCCC)C(=O)Cc1c(-c2ccc(F)cc2)[nH]c2ccccc12	Cruzain inh noDet 31.6µM
O=C(Nc1ccc2c(c1)OCO2)N1CCN(C/C=C/c2ccccc2)CC1	none
CC(NC(=O)Nc1ccccc1Cl)c1ccc2c(c1)OCO2 (stereo not given)	none (no result: Cruzain inh noDet, Cruzain Triton)
CN1CCc2nc(SCC(=O)Nc3cccc(F)c3)c(C#N)c(-c3cccs3)c2C1	Cruzain inh noDet 20µM
CC(=O)Nc1ccc(C2=NN(Cc3nnc(-c4ccccc4)o3)C(=O)SC2)cc1	Cruzain inh noDet inconclusive, NS1 function inh inconclusive
COc1ccccc1CNC(=O)c1c(O)c2cc(OC)c(OC)cc2[nH]c1=O	Cruzain inh noDet 3.2µM
COC(=O)c1c(NC(=O)COc2ccccc2Cl)sc2c1CCC(C(C)(C)C)C2 (stereo not given)	none (no result: NS1 function inh)
O=C(N=Nc1c(O)[nH]c2ccc(Br)cc12)c1cc(-c2cccs2)nc2ccccc12	none (no result: Cruzain inh noDet, Cruzain Triton)
COc1ccc(C(=O)OCC(=O)NC(C)CCc2ccccc2)cc1OC (stereo not given)	none (no result: Cruzain inh noDet, Cruzain Triton)
CCCCCCCC(=O)NNC(=O)c1c(O)c2ccccc2[nH]c1=O	none (no result: Cruzain inh noDet, Cruzain Triton)
O=C(C1CCN(S(=O)(=O)c2cccc3cccnc23)CC1)N1CC=C(c2ccccc2)CC1	NS1 function inh inconclusive
COc1ccc(-c2ccc(-c3cc(=O)oc4cc(C)cc(C)c34)cc2)cc1	Cruzain inh noDet inconclusive (no result: NS1 function inh)
CCCSc1nc2c(cnn2-c2ccc(C)c(C)c2)c(=O)[nH]1	none
COCc1cc(C)nc(OCC(=O)N/N=C\c2cc(C)n(-c3cccc(C(F)(F)F)c3)c2C)c1C#N	Cruzain inh noDet inconclusive
Cc1cc(C)c2nc(SCC(=O)Nc3ccc(S(=O)(=O)N4CCCC4)cc3)c(C)cc2c1	Cruzain inh noDet 12.6µM
Cn1ncc(Br)c1C(=O)N/N=C/c1cccc(OC2CSC2)c1	none
CC(C)(C)C(=O)CSc1nc2c(c(-c3cccs3)c1C#N)CCC2	Cruzain inh noDet 25µM
CCOC(=O)c1c(NC(=O)CSc2nc3ccccc3c(=O)n2-c2ccc(F)cc2)sc(C(C)=O)c1C	Cruzain inh noDet 7.94µM
CSc1cccc(NC(=O)Cn2nc(C)c3sc4ccccc4c3c2=O)c1	none (no result: NS1 function inh)
CC(C)OC(=O)c1c(NC(=O)C2c3ccccc3Oc3ccccc32)sc2c1CCCC2	Cruzain inh noDet 6.3µM (no result: NS1 function inh)
CCOC(=O)c1ccc(N=Nc2c(C)[nH]n(-c3ccccc3)c2=O)cc1	none (no result: Cruzain inh noDet, Cruzain Triton)
Clc1nc(-c2cccnc2)nc2scc(-c3ccccc3)c12	none
CCn1c(SCC(=O)Nc2cc(C)on2)nc2sc(C)c(C)c2c1=O	none
COc1cccc(CN2CCC(n3nccc3NC(=O)CCCc3ccccc3)CC2)c1	none (no result: Cruzain inh noDet, Cruzain Triton)
Cc1ccc(C(=O)Nc2ccc(-c3nc4ccccc4s3)cc2C)cc1C	none (no result: NS1 function inh)
Clc1cccc(N2CCN(c3ncnc4c3nc3n4CCCCC3)CC2)c1	none (no result: NS1 function inh)
Cc1ccc(C)c(NC(=O)NC2CCCCCCC2)c1	none (no result: Cruzain inh noDet, Cruzain Triton)
Nc1ccc2c(c1)C/C(=C/c1ccco1)C2=O	Cruzain inh noDet inconclusive
OC1CCN(c2c3c(nc4cc(-c5cccc(F)c5)nn24)CCCC3)CC1	none
CCCC(=O)N1CCN(c2nc3ccccc3s2)CC1	none (no result: Cruzain inh noDet, Cruzain Triton)
CCCC(=O)Nc1nnc(SCC(=O)Nc2nc(C)cs2)s1	none (no result: Cruzain inh noDet, Cruzain Triton)
Cc1ccc(-c2nnn(CC(=O)N3CCN(c4nc5ccccc5s4)CC3)n2)cc1	Cruzain inh noDet 10µM
O=c1[nH]c(SCc2ccc(F)cc2)nc2c1cnn2-c1ccc(F)cc1	Cruzain inh noDet 16µM
CCCCSc1nc2c(cnn2-c2ccc(C)c(C)c2)c(=O)[nH]1	Cruzain inh noDet 20µM
Cc1ccc(Cn2c(=O)c3c(nc4n3CCN4c3cc(C)cc(C)c3)n(C)c2=O)cc1	none (no result: NS1 function inh)
O=C(Nc1ncc(Cc2ccccc2Cl)s1)c1ccc2c(c1)CC(c1ccccc1)OC2=O (stereo not given)	Cruzain inh noDet 31.6µM (no result: NS1 function inh)
Cc1cc2cc3c(cc2nc1SCC(=O)Nc1nc(C)c(C)s1)OCO3	Cruzain inh noDet 31.6µM
CCOC(=O)c1sc2nc(SCC(=O)NCc3ccco3)n(Cc3ccccc3)c(=O)c2c1C	Cruzain inh noDet 7.94µM
Cc1cc(C)c(-c2csc(Cc3nc(-c4cc5ccccc5oc4=O)cs3)n2)cc1C	Cruzain inh noDet 10µM
COc1ccc(CCC(=O)NCCc2ccc(Cl)cc2)cc1	none (no result: Cruzain inh noDet, Cruzain Triton)
CCOC(=O)N1CCN(CC(=O)N2c3ccccc3CC2C)CC1 (stereo not given)	none
COc1ccc(-c2nn(-c3ccccc3)cc2C(=O)Nc2ccccc2OC)cc1	none (no result: NS1 function inh)
O=C1NC(=Nc2ccc(Cl)cc2)/C(=C/c2ccco2)S1	Cruzain inh noDet 5µM
O=S(=O)(c1ccc(-c2csc(Nc3ccc(Br)cc3)n2)cc1)N1CCCC1	Cruzain inh noDet 31.6µM
CCOc1ccccc1CNC(=O)c1ccc(Cn2c(=O)c3cccn3c3cccnc32)cc1	none (no result: NS1 function inh)
CCN(CC)C(=O)c1sc(NC(=O)C2c3ccccc3Oc3ccccc32)c(C(=O)OC(C)C)c1C	none (no result: NS1 function inh)
COc1ccc(/C=C2\CCCC3C2=NN(C(=O)CSc2ncn[nH]2)C3c2ccc(OC)cc2)cc1 (stereo not given)	Cruzain inh noDet inconclusive, NS1 function inh inconclusive
CCC(C)(C)C1CCc2c(sc(NC(=O)c3cccs3)c2C(N)=O)C1 (stereo not given)	Cruzain inh noDet inconclusive
O=C(Cc1c(O)c2ccccc2[nH]c1=O)N(Cc1ccccc1)Cc1ccccc1	none
Cn1c(N)c(C(=O)CSc2nnc(-c3ccccc3F)n2N)c(=O)n(C)c1=O	none (no result: Cruzain inh noDet, Cruzain Triton)
Cc1ccc(SCc2cc(=O)[nH]c(/N=C(\N)Nc3cccc4ccccc34)n2)cc1	Cruzain inh noDet 32µM
O=c1c2ccccc2[nH]c(=S)n1Cc1ccccc1	none (no result: Cruzain inh noDet, Cruzain Triton)
COC(C[C@@H]1O[C@@H]1C(=O)COCc1ccccc1)OC	none (no result: Cruzain inh noDet, Cruzain Triton)
Cc1ccc2oc(=O)c(-c3nc4ccc(C)cc4[nH]3)cc2c1	none (no result: NS1 function inh)
CC1=NN(C(N)=S)C(=O)C1N=Nc1ccccc1C (stereo not given)	Cruzain inh noDet 25µM, Cruzain Triton inconclusive
